# Inconclusive results are not listed. The source holds several records for some structures; these can differ, active in one and inactive in another. The source made the active and inactive calls. The calls were made as follows: active = hit-call score of the fitted dose curve at least 0.9, where 1 is the maximum; inconclusive = response in the unintended direction; inactive = score below 0.9.
# Key:
# [1] = biological target: Androgen Receptor/SRC-1 Co-activator, AR (gene 367) (UniProt P10275); assay: OT_AR_ARSRC1_0960: Odyssey Thera (OT) 16-hour HEK293T Protein-Complementation Assay for Androgen Receptor/SRC-1 Co-activator (AID 2283353);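 also: actives raise the signal above DMSO so potency reflects increased AR and SRC-1 complex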
# Procedure, shortened: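 Stable HEK293T line carries AR and SRC-1 each linked to a Venus fragment; chemicals are applied for 16 h, cells imaged at two wavelengths, and the 488 nm nucleus/cytoplasm ratio is taken as the signal, rising relative to DMSO.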
# [2] = biological target: Androgen Receptor/SRC-1 Co-activator, AR (gene 367) (UniProt P10275); assay: OT_AR_ARSRC1_0480: Odyssey Thera (OT) 8-hour HEK293T Protein-Complementation Assay for Androgen Receptor/SRC-1 Co-activator (AID 2283354);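 also: hits raise the complementation signal above DMSO so AC50 marks enhancers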
# Procedure, shortened: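 After 8 h dosing, stably expressing HEK293T cells with split-Venus AR/SRC-1 fusions were imaged (488, 635nm). The 488nm N/C ratio per image gave the endpoint, analysed in the positive direction against DMSO.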
# [3] = biological target: Estrogen receptor beta (Homo sapiens) (UniProt Q92731); assay: OT_ER_ERbERb_0480: Odyssey Thera (OT) 8-hour HEK293T Protein-Complementation Assay for Estrogen Receptor-beta/-beta Homodimer (AID 2283357);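 also: active means signal gain over DMSO baseline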
# Procedure, shortened: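 Fluorescence gain from complemented reporter fragments on ER-beta LBD homodimer in HEK293T was quantified against DMSO controls after 8 h treatment, fixation in 4% formaldehyde and Draq5 staining.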
# [4] = biological target: Retinoic acid receptor alpha (Homo sapiens) (UniProt P10276); assay: NVS_NR_hRAR_Antagonist: NovaScreen (NVS) Nuclear Receptor Binding Assay for human Retinoic Acid Alpha Receptor Antagonism (RAR) (AID 2283358)
# Procedure, shortened: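 Chemicals were first tested in duplicate at 25 uM, then actives in concentration series, in a cell-free TR-FRET antagonist binding format. Measurements were taken 2 hours after dosing and loss of signal was evaluated against DMSO controls.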
# [5] = biological target: Retinoic acid receptor alpha (Homo sapiens) (UniProt P10276); assay: NVS_NR_hRARa_Agonist: NovaScreen (NVS) Nuclear Receptor Binding Assay for human Retinoic Acid Alpha Receptor Agonism (RAR) (AID 2283361)
# Procedure, shortened: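 Compounds screened at 25 uM, duplicate, then in concentration series if active. Detection: TR-FRET gain of signal versus DMSO after 2 h with cell-free extracted RARα.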
# [6] = biological target: Peroxisome proliferator-activated receptor gamma (Homo sapiens) (UniProt P37231); assay: NVS_NR_hPPARg: NovaScreen (NVS) Nuclear Receptor Binding Assay for human Peroxisome Proliferator-activated Receptor gamma (PPARg) (AID 2283370)
# Procedure, shortened: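 Cell-free fluorescence polarization binding to human PPARg protein, read 2 h after dosing. Primary screen in duplicate at 25 uM, actives followed in concentration series; loss of signal relative to DMSO scored.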
# [7] = biological target: human Dopamine Transporter (DAT), SLC6A3 (gene 6531) (UniProt Q01959); assay: NVS_TR_hDAT: NovaScreen (NVS) Transporter Assay for human Dopamine Transporter (DAT) (AID 2283374);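 also: activity means loss of bound radioligand signal relative to DMSO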
# Procedure, shortened: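 Extracted human SLC6A3 protein incubated 1 h with radioligand and test chemical; bound fraction separated on filters and counted. Single 25 uM duplicate screen preceded concentration-response follow-up; positive and negative controls on every plate.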
# [8] = biological target: human Thyroid Receptor Alpha (TRa), THRA (gene 7067) (UniProt P10827); assay: NVS_NR_hTRa_Antagonist: NovaScreen (NVS) Nuclear Receptor Binding Assay for human Thyroid Receptor Alpha Antagonism (TRa) (AID 2283362);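 also: activity is loss of signal relative to DMSO baseline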
# Procedure, shortened: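 Cell-free AlphaLISA chemiluminescent binding read 1 h after dosing, antagonist mode; signal loss versus DMSO baseline. Primary screen in duplicate at 25 uM, then concentration series for actives.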
# [9] = biological target: Glucocorticoid receptor (Homo sapiens) (UniProt P04150); assay: NVS_NR_hGR: NovaScreen (NVS) Nuclear Receptor Binding Assay for human Glucocorticoid Receptor (GR) (AID 2283363);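 as to AC50: activity is loss of specific radioligand binding signal relative to DMSO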
# Procedure, shortened: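 Single-readout cell-free binding: radioligand plus extracted receptor, 16-hour dosing, filter radiodetection; 25 uM duplicate primary, concentration series secondary.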
# [10] = biological target: Nuclear receptor subfamily 1 group I member 2 (Homo sapiens) (UniProt O75469); assay: NVS_NR_hPXR: NovaScreen (NVS) Nuclear Receptor Binding Assay for human Pregnane X Receptor (PXR) (AID 2283365);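 also: a drop in FRET signal versus DMSO baseline means the compound binds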
# Procedure, shortened: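 Cell-free TR-FRET binding assay with extracted human PXR protein, read 2 h after dosing. Primary screen run in duplicate at 25 uM, actives followed in concentration series; loss of signal fitted against DMSO baseline.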
# [11] = test system: guinea pig Dopamine Transporter (DAT), gene 100714898; assay: NVS_TR_gDAT: NovaScreen (NVS) Transporter Assay for guinea pig Dopamine Transporter (DAT) (AID 2283369);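 also: active compounds lower bound radioligand signal relative to DMSO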
# Procedure, shortened: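 Guinea pig striatal membranes, cell-free radioligand binding with filter-based scintillation counting, read 2 h after dosing. Loss of signal versus DMSO baseline; single-concentration primary (25 uM) then concentration-response up to 50 uM.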
# [12] = biological target: guinea pig Sigma Receptor, Non-selective Binding, SIGMAR1 (gene 100135589) (UniProt Q60492); assay: NVS_OR_gSIGMA_NonSelective: NovaScreen (NVS) Nuclear Receptor Binding Assay for guinea pig Sigma Receptor, Non-selective Binding (AID 2283367)
# Procedure, shortened: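 Test chemicals were screened in duplicate at 25 uM, then in concentration series if active, against radioligand binding to guinea pig brain membranes; filtration and scintillation counting at 1 h measured remaining bound ligand.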
# [13] = biological target: human Adenosine Transporter (Adot), SLC29A1 (gene 2030) (UniProt Q99808); assay: NVS_TR_hAdoT: NovaScreen (NVS) Transporter Assay for human Adenosine Transporter (Adot) (AID 2283368)
# Procedure, shortened: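 Binding displacement on U937 extracted protein, read 1 h post-dose by filtration and scintillation counting. Primary duplicate test at 25 uM, then singleton concentration series with 50 uM top; DMSO baseline.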
# [14] = biological target: human Serotonin Transporter (SERT), SLC6A4 (gene 6532) (UniProt P31645); assay: NVS_TR_hSERT: NovaScreen (NVS) Transporter Assay for human Serotonin Transporter (SERT) (AID 2283372)
# Procedure, shortened: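 Human platelet membrane preparation; displacement of radioligand from serotonin transporter measured after 1 h by filtration and scintillation counting. Single 25 uM duplicate screen, then concentration series for actives, with DMSO as negative baseline.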
# [15] = biological target: rat Serotonin Transporter (SERT), Slc6a4 (gene 25553) (UniProt P31652); assay: NVS_TR_rSERT: NovaScreen (NVS) Transporter Assay for rat Serotonin Transporter (SERT) (AID 2283375)
# Procedure, shortened: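 Rat forebrain membranes; radioligand displacement at SERT read by filter-based scintillation counting, 1 h after dosing. Screened in duplicate at 25 uM, actives then run in concentration series; loss of signal versus DMSO baseline.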
# [16] = test system: rat Norepinephrine Transporter (NET), gene 83511; assay: NVS_TR_rNET: NovaScreen (NVS) Transporter Assay for rat Norepinephrine Transporter (NET) (AID 2283373)
# Procedure, shortened: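 Competitive radioligand displacement at the rat NET using forebrain membrane preparations, 1 h incubation, filter-based scintillation readout. Primary testing in duplicate at a single 25 uM concentration; confirmed actives retested across concentrations.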
# [17] = biological target: human Peroxisome Proliferator-activated Receptor alpha (PPARa), PPARA (gene 5465) (UniProt Q07869); assay: NVS_NR_hPPARa: NovaScreen (NVS) Nuclear Receptor Binding Assay for human Peroxisome Proliferator-activated Receptor alpha (PPARa) (AID 2283359);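 also: activity means loss of TR-FRET signal versus DMSO baseline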
# Procedure, shortened: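 One-hour incubation, cell-free extracted protein, TR-FRET binding readout; signal loss vs DMSO scored. Screen: 25 uM duplicates, confirmatory dose series for actives.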
# human Dopamine Transporter (DAT), SLC6A3 (gene 6531), sequence (Q01959 whole entry, looked up): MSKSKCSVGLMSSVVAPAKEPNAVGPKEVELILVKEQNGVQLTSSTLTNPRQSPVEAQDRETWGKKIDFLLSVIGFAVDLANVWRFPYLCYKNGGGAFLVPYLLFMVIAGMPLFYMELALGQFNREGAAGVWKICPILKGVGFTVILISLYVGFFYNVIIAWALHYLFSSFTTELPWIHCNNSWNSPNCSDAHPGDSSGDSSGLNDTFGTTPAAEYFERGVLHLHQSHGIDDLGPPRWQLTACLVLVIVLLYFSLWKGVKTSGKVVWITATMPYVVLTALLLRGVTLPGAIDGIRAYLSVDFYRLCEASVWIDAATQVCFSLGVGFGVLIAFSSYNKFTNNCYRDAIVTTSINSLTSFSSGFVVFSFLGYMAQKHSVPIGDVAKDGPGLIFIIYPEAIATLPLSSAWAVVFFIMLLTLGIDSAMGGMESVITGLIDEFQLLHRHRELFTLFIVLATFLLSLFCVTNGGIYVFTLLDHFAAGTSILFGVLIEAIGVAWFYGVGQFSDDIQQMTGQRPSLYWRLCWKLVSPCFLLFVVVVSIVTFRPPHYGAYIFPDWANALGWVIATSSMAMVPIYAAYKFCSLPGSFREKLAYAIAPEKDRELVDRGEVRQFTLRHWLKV
# human Thyroid Receptor Alpha (TRa), THRA (gene 7067), sequence (P10827 whole entry, looked up): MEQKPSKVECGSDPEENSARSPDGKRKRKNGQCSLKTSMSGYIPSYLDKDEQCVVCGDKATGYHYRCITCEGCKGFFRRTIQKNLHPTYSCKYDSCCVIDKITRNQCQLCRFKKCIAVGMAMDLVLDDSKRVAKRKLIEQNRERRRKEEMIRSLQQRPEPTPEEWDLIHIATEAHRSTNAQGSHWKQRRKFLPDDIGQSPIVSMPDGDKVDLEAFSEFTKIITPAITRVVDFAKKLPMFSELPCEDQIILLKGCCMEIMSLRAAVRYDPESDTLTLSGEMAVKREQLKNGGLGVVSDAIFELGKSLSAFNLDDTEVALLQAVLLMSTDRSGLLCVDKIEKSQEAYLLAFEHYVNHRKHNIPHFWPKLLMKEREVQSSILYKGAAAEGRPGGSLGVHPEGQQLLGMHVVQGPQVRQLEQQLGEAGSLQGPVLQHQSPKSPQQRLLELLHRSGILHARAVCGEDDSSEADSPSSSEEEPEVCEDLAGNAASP
# Peroxisome proliferator-activated receptor gamma (Homo sapiens), sequence (P37231 whole entry, looked up): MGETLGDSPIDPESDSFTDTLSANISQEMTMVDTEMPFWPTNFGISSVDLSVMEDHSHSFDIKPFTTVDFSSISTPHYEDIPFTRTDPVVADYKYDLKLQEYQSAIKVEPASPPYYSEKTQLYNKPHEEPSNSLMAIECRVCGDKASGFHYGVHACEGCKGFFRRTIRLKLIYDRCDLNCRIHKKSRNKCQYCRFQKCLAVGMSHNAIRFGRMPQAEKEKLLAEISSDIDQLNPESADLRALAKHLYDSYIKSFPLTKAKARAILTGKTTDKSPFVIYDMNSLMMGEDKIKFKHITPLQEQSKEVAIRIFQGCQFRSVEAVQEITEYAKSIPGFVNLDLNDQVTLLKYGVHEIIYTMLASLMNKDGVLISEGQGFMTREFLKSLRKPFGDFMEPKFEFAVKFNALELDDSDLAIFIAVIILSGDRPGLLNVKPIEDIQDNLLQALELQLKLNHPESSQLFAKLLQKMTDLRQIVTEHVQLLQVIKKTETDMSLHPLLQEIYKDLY
# Glucocorticoid receptor (Homo sapiens), sequence (P04150 whole entry, looked up): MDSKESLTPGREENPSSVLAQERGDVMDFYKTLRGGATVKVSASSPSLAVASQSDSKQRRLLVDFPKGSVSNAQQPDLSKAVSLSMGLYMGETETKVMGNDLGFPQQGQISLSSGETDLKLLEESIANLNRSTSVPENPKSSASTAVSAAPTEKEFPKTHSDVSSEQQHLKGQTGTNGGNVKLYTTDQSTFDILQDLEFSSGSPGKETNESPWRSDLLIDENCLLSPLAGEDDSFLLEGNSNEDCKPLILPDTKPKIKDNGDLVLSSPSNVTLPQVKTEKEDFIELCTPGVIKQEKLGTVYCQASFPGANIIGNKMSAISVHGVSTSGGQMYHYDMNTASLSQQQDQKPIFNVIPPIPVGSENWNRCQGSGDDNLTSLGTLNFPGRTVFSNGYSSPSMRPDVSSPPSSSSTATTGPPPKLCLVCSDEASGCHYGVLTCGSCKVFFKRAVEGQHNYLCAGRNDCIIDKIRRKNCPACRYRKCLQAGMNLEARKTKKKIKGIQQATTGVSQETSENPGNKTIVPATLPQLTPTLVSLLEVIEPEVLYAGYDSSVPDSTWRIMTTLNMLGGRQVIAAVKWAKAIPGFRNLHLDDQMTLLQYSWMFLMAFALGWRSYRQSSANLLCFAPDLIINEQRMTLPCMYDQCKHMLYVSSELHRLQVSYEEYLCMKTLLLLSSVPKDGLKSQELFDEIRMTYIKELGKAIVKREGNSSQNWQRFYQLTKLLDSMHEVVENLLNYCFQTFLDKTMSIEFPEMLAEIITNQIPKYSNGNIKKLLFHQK
# Androgen Receptor/SRC-1 Co-activator, AR (gene 367), sequence (P10275 whole entry, looked up, the tested form may be a part): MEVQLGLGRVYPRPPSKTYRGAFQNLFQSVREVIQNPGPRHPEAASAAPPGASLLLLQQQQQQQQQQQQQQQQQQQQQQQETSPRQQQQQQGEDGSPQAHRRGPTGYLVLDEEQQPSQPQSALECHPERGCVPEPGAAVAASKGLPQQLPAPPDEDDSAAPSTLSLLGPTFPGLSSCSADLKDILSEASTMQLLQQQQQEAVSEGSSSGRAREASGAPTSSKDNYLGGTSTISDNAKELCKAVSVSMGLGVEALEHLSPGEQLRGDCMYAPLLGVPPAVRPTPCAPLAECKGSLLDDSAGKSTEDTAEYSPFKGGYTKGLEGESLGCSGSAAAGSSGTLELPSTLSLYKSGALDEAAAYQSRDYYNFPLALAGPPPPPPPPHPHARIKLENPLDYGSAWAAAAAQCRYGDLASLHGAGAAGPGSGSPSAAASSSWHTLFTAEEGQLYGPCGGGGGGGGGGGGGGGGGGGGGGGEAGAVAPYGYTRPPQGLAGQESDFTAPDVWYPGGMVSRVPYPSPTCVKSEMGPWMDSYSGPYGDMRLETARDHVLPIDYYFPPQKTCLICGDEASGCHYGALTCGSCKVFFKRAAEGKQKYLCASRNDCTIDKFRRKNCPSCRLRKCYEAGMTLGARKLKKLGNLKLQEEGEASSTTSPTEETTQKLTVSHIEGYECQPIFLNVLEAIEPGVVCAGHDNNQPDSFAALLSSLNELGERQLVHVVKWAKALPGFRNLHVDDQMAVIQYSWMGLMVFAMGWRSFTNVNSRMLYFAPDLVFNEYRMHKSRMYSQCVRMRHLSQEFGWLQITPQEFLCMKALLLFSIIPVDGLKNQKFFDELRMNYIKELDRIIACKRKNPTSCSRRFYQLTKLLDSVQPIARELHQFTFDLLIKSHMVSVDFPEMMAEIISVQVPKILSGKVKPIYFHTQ
# Estrogen receptor beta (Homo sapiens), sequence (Q92731 whole entry, looked up, the tested form may be a part): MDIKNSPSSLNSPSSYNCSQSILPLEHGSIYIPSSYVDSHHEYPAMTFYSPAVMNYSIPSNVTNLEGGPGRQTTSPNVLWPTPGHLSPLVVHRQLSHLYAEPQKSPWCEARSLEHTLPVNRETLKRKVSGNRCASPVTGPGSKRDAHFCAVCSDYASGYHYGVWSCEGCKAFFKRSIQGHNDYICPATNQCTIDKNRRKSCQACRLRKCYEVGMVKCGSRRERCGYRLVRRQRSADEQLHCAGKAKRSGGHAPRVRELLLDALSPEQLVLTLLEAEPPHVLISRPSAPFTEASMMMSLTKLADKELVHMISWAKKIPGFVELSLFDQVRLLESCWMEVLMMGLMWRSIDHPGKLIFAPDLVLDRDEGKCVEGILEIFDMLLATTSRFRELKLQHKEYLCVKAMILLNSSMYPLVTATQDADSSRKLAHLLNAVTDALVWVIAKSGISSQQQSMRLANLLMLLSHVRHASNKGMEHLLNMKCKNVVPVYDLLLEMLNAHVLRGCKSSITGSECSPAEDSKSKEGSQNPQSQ
# Nuclear receptor subfamily 1 group I member 2 (Homo sapiens), sequence (O75469 whole entry, looked up): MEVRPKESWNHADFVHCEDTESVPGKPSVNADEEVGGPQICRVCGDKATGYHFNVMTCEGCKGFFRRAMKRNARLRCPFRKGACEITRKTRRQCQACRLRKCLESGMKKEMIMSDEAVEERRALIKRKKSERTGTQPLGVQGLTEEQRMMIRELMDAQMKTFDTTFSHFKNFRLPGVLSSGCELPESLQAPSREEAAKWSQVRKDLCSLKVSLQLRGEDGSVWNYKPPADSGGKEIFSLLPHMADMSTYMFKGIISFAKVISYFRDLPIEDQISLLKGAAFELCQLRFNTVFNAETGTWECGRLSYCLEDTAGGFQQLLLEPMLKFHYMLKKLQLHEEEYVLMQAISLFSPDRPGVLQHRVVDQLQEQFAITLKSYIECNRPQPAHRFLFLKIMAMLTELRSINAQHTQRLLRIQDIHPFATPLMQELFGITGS
# Retinoic acid receptor alpha (Homo sapiens), sequence (P10276 whole entry, looked up): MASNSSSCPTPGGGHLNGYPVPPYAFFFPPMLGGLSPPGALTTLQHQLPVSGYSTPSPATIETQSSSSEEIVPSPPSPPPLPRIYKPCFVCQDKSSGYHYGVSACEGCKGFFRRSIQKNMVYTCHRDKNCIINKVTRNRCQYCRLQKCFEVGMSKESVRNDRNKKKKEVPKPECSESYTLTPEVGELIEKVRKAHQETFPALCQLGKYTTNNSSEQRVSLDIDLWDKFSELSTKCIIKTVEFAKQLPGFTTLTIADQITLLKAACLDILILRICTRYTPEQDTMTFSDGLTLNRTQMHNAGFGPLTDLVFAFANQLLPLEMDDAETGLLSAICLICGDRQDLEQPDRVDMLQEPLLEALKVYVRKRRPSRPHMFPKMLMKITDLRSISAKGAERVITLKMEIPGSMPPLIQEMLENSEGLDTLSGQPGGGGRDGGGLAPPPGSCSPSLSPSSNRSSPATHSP
# guinea pig Sigma Receptor, Non-selective Binding, SIGMAR1 (gene 100135589), sequence (Q60492 whole entry, looked up): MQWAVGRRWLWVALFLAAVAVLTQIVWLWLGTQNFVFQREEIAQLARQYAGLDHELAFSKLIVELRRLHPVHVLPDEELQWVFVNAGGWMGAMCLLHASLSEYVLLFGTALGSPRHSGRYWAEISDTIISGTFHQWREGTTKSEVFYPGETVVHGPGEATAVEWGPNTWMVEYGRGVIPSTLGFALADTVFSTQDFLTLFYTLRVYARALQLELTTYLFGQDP
smiles,measurement,setting,value
N#CSCSC#N,AC50,[1],15.5 µM (active)
same,AC50,[2],18.2 µM (active)
same,outcome,[3],inactive
same,outcome,[4],inactive
CCCCSP(=O)(SCCCC)SCCCC,outcome,[3],inactive
COP(=O)(OC)SCn1c(=O)oc2cc(Cl)cnc21,AC50,[1],57.8 µM (active)
same,outcome,[2],inactive
O=[N+]([O-])c1cc(C(F)(F)F)c(Cl)c([N+](=O)[O-])c1Nc1ncc(C(F)(F)F)cc1Cl,outcome,[5],inactive
same,AC50,[6],0.319 µM (active)
same,outcome,[7],inactive
CC(C)[C@H](C(=O)O[C@H](C#N)c1cccc(Oc2ccccc2)c1)c1ccc(Cl)cc1,outcome,[3],inactive
same,outcome,[6],inactive
same,AC50,[7],16.2 µM (active)
CCCCN(CC)c1c([N+](=O)[O-])cc(C(F)(F)F)cc1[N+](=O)[O-],outcome,[3],inactive
same,outcome,[4],inactive
same,outcome,[8],inactive
same,outcome,[9],inactive
same,outcome,[6],inactive
CC1=NNC(=O)N(/N=C/c2cccnc2)C1,outcome,[3],inactive
same,outcome,[4],inactive
COP(=O)(OC)C(O)C(Cl)(Cl)Cl (stereo not drawn),outcome,[4],inactive
CC(C1CC1)C(O)(Cn1cncn1)c1ccc(Cl)cc1 (stereo not drawn),AC50,[3],29.6 µM (active)
same,outcome,[4],inactive
same,outcome,[8],inactive
same,outcome,[10],inactive
same,AC50,[7],0.175 µM (active)
CCOP(=S)(OCC)SCCSCC,outcome,[3],inactive
same,outcome,[4],inactive
same,outcome,[9],inactive
same,outcome,[6],inactive
CCC(CC)Nc1c([N+](=O)[O-])cc(C)c(C)c1[N+](=O)[O-],AC50,[3],12.6 µM (active)
same,outcome,[8],inactive
same,outcome,[9],inactive
same,outcome,[6],inactive
C#CCC1=C(C)C(OC(=O)C2C(C=C(C)C)C2(C)C)CC1=O (stereo not drawn),outcome,[3],inactive
same,AC50,[11],9.21 µM (active)
same,AC50,[7],12 µM (active)
FC(F)C(F)(F)OCC(Cn1cncn1)c1ccc(Cl)cc1Cl (stereo not drawn),outcome,[3],inactive
same,AC50,[9],8.87 µM (active)
same,AC50,[12],16.5 µM (active)
same,AC50,[7],7.59 µM (active)
CCc1cccc(C)c1N(C(=O)CCl)C(C)COC (stereo not drawn),outcome,[3],inactive
same,outcome,[4],inactive
same,outcome,[12],inactive
same,outcome,[6],inactive
COP(=O)(NC(C)=O)SC (stereo not drawn),outcome,[3],inactive
same,AC50,[9],1.66 µM (active)
same,outcome,[6],inactive
CSc1nnc(C(C)(C)C)c(=O)n1N,outcome,[3],inactive
same,outcome,[4],inactive
same,outcome,[7],inactive
CC1(C(=O)Nc2ccc(O)c(Cl)c2Cl)CCCCC1,AC50,[3],22.2 µM (active)
same,AC50,[11],3.33 µM (active)
same,AC50,[7],4.68 µM (active)
CNC(=O)ON=C(C)SC,outcome,[3],inactive
same,outcome,[9],inactive
CCOP(=S)(OCC)OC(Cl)C(Cl)(Cl)Cl (stereo not drawn),AC50,[3],38.6 µM (active)
same,outcome,[6],inactive
CCOP(=S)(OCC)Oc1cc(C)nc(C(C)C)n1,outcome,[9],inactive
O=C(O)c1cc(Oc2ccc(C(F)(F)F)cc2Cl)ccc1[N+](=O)[O-],outcome,[3],inactive
same,AC50,[6],9.58 µM (active)
CC(=NC#N)N(C)Cc1ccc(Cl)nc1,outcome,[3],inactive
same,outcome,[6],inactive
S=C1NCCN1,outcome,[4],inactive
same,outcome,[8],inactive
same,outcome,[12],inactive
CCc1cnc(C2=NC(C)(C(C)C)C(=O)N2)c(C(=O)O)c1 (stereo not drawn),AC50,[8],17.7 µM (active)
CCCOCC(=Nc1ccc(Cl)cc1C(F)(F)F)n1ccnc1,outcome,[3],inactive
same,AC50,[9],7.9 µM (active)
same,AC50,[12],7.82 µM (active)
same,AC50,[13],25 µM (active)
same,outcome,[11],inactive
same,AC50,[6],17.6 µM (active)
same,outcome,[14],inactive
same,AC50,[7],10.2 µM (active)
same,outcome,[15],inactive
CCOP(=O)(OCC)Oc1cc(C)nc(C(C)C)n1,outcome,[3],inactive
same,outcome,[8],inactive
same,outcome,[6],inactive
CCC(=NOC/C=C/Cl)C1=C(O)CC(C2CCOCC2)CC1=O (stereo not drawn),outcome,[3],inactive
same,outcome,[6],inactive
CC[C@H](C)[C@H]1O[C@]2(C=C[C@@H]1C)C[C@@H]1C[C@@H](C/C=C(\C)[C@@H](O[C@H]3C[C@H](OC)[C@@H](O[C@H]4C[C@H](OC)[C@@H](NC)[C@H](C)O4)[C@H](C)O3)[C@@H](C)/C=C/C=C3\CO[C@@H]4[C@H](O)C(C)=C[C@@H](C(=O)O1)[C@]34O)O2,AC50,[10],6.81 µM (active)
same,outcome,[16],inactive
same,outcome,[7],inactive
C[Si](Cn1cncn1)(c1ccc(F)cc1)c1ccc(F)cc1,outcome,[3],inactive
same,AC50,[7],9.33 µM (active)
CNc1cnn(-c2cccc(C(F)(F)F)c2)c(=O)c1Cl,outcome,[3],inactive
same,outcome,[4],inactive
same,outcome,[9],inactive
same,outcome,[6],inactive
CN(C)[C@@H]1C(=O)C(C(N)=O)=C(O)[C@@]2(O)C(=O)C3=C(O)c4c(O)cccc4[C@@](C)(O)[C@H]3[C@H](O)[C@@H]12,AC50,[17],14.1 µM (active)
same,outcome,[8],inactive
same,AC50,[10],2.08 µM (active)
same,outcome,[10],inactive
same,AC50,[6],20.2 µM (active)
same,outcome,[6],inactive
C#CC(C)(C)NC(=O)c1cc(Cl)cc(Cl)c1,outcome,[4],inactive
same,outcome,[9],inactive
same,AC50,[12],1.94 µM (active)
CCOC(=O)CC(SP(=O)(OC)OC)C(=O)OCC (stereo not drawn),outcome,[3],inactive
same,outcome,[4],inactive
same,outcome,[8],inactive
same,outcome,[12],inactive
same,outcome,[6],inactive
COc1cccc(C(=O)NN(C(=O)c2cc(C)cc(C)c2)C(C)(C)C)c1C,outcome,[3],inactive
same,outcome,[4],inactive
CC(C)N(C(=O)SCC(Cl)=C(Cl)Cl)C(C)C,outcome,[3],inactive
same,outcome,[4],inactive
same,outcome,[8],inactive
same,outcome,[9],inactive
same,outcome,[10],inactive
same,AC50,[7],7.84 µM (active)
same,outcome,[15],inactive
